# This is a sample that favours compounds with a hit; in the whole collection about 21% have one here.
# RORg inh: inhibitors of mouse ROR gamma transcriptional activity | Drosophila S2 Gal4-RORgamma UAS-luciferase reporter, 20 h | AID 2551 | 5.4% of 310,000 active | Potency, µM (top dose mostly 53.6 µM), for inactives: at the top dose activity change, negative = inhibition, usual class: inhibitors | P51450; also: potency is read from the fitted curve at half-maximal effect; nearly all actives have a fitted effect of over 60% in size
# Target sequence (P51450 whole entry, looked up, the tested form may be a part): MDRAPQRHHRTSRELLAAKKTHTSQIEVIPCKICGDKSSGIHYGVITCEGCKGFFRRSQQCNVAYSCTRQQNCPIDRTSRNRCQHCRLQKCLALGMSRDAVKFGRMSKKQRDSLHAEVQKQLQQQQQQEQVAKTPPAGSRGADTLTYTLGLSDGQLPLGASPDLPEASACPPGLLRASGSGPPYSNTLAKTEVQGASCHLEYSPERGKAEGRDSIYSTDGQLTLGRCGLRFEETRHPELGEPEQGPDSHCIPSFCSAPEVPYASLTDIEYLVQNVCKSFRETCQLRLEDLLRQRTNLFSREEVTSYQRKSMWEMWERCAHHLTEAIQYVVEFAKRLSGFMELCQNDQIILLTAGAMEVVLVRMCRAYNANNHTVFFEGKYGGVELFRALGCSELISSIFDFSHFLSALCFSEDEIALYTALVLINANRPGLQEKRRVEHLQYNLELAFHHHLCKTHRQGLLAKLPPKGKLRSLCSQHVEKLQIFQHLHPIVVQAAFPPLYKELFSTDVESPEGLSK
#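 Luciferase reporter read in Schneider cells carrying Gal4-RORγ (mouse) and UAS-Photinus luciferase; cells given compound 1 h before 700 uM copper sulfate induction, then incubated 20 h at ambient temperature.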
# IL-1B inflam inh: inflammasome signaling inhibition, IL-1 beta readout | activity change, % at 57.5 µM | THP-1 LPS/ATP IL-1B secretion, AlphaLISA, 16 h; stronger effect = lower value | 4.7% of 360,000 active; in the data active = activity change below about -50%; inconclusive = mostly about -30% to -49%
#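 THP-1 cells pretreated 1 hr with compounds (up to 57.5 uM final), then stimulated with LPS (250 ng/mL final) plus ATP (1.25 mM final); secreted IL-1B measured by AlphaLISA after 16 hr, decreased signal indicating inhibition.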
# DT40 TDP1 CPT: DT40-hTDP1 cell growth loss with CPT | chicken DT40 Tdp1-/-;hTDP1 cells + 20 nM CPT, ATP luminescence, 48 h | Potency, µM (doses to about 46.2 µM), inactives show top-dose activity change, negative = growth inhibition, actives largely listed as inhibitors | 12% of 420,000 active; also: potency is read from the fitted curve at half-maximal effect; nearly all actives have a fitted effect of over 55% in size
#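 Cell growth measured by CellTiter-Glo luminescence after a minimum 48 h, 37 C compound exposure with 20 nM CPT in Tdp1-knockout DT40 cells stably expressing hTDP1, seeded 400/well; qHTS titration format.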
# ELG1 DNA repair: ELG1-dependent DNA repair inhibition | 2.3% of 330,000 active | Potency, µM (highest dose often 46.1 µM), for the others: at the highest dose activity change, negative = inhibition, hits mostly inhibitors | HEK293T ELG1-luciferase reporter, luminescence, 16 h; DNA damage induced by 5-fluorouridine | AID 504467; also: potency is read from the fitted curve at half-maximal effect; nearly all actives have a fitted effect of over 55% in size
#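 DMSO vehicle served as the neutral condition. Each well held 2,000 cells given 5-fluorouridine plus compound; after 16 hr at 37 °C/5% CO2, ONE-Glo was added and luciferase measured 30 min later.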
# DT40 TDP1 no CPT: qHTS for Inhibitors of human tyrosyl-DNA phosphodiesterase 1 (TDP1): qHTS in cells in absence of CPT; DT40 Tdp1-/- hTDP1 cells, no CPT, ATP luminescence, 48 h; Potency, µM (series often up to 46.2 µM), for inactives: at the top dose activity change, negative = growth inhibition, actives largely listed as inhibitors; 15% of 420,000 active; also: potency is read from the fitted curve at half-maximal effect; nearly all actives have a fitted effect of over 55% in size
#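 Compound effects on proliferation are scored in DT40 Tdp1-/-;hTDP1 cells in the absence of CPT. ATP levels (CellTiter-Glo luminescence) are recorded after a ≥48 hr, 37 °C incubation.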
# Gal4-VP16 FLuc: counter-screen for ROR gamma inhibitors: Gal4-VP16 reporter | Drosophila S2 Gal4-VP16 UAS-luciferase, luminescence, 20 h | Potency, µM (titrated, usually from 53.6 µM), inactives show at the highest dose activity, negative = inhibition, actives largely listed as inhibitors | 3.5% of 310,000 active | AID 2546;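 also: Gal4-VP16 expression switched on by copper sulfate through the metallothionein promoter; potency is read from the fitted curve at half-maximal effect; nearly all actives have a fitted effect of over 50% in size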
# An asterisk follows results filed as active; ? = inconclusive; . = not tested or not shown; [ ] = remark or other dose. Unless noted, calls follow the shape of the dose curve; as a rule, active = well fitted curve in the direction sought with a large enough effect; inconclusive = small, poorly fitted or top-dose-only effect, or another doubt; inactive = no such curve, though single readings can be large; an effect the other way counts as inactive or inconclusive. % is scaled to controls: 0 for no effect and ±100 for the full control effect.
SMILES,RORg inh,IL-1B inflam inh,DT40 TDP1 CPT,ELG1 DNA repair,DT40 TDP1 no CPT,Gal4-VP16 FLuc
CCC1Cc2[nH]c(=S)[nH]c(=O)c2C(c2ccc(Cl)cc2)O1 (stereo unspecified),.,18,15%,.,23%,.
COc1cc(C2C3=C(COC3=O)Oc3cc4c(cc32)OCO4)ccc1OC(C)=O (stereo unspecified),.,22,1.6µM*,.,1.8µM*,.
CSc1ccc(CCNC(=O)c2ccc(-c3nc(COc4ccc(C)cc4)c(C)o3)cc2)cc1,.,.,-3%,.,-6%,.
COc1ccc(NC(=O)CSc2nc(N)c3cc4c(nc3n2)CCCC4)cc1,?,27,?,15%,15µM*,2%
COC(=O)C1=NN(C(=O)c2ccccc2)C(C)(O)C1 (stereo unspecified),-17%,1,?,?,23µM*,-6%
CC(C)(C)S(=O)N1Cc2cc(C(=O)NCc3ccc(Oc4ccccc4)cc3)nc(-c3cccc(-c4cc5ccccc5o4)c3)c2[C@@H]1CCO (stereo partly specified),.,-6,?,.,?,.
COc1cc(OC)c(OC)cc1CN1CCCC(c2[nH]ncc2-c2cccc(C(F)(F)F)c2)C1 (stereo unspecified),.,.,?,.,23µM*,.
O=C(CN1C(=O)CSc2ccc(S(=O)(=O)N3CCCC3)cc21)NCc1ccccc1Cl,.,.,?,.,-27%,.
O=C(CN1CCCC1)OCCCC1CCCCC1,-3%,23,-9%,-11%,-7%,-6%
CCCCCOc1ccc(CSCCNC(=S)Nc2ccccc2)cc1,3.2µM*,16,-14%,?,-28%,3.2µM*
CC(=O)C1=C(C)OC(N)=C(C#N)C1c1cc([N+](=O)[O-])ccc1Cl (stereo unspecified),-10%,-62*,4.1µM*,0%,3.7µM*,-9%
O=C(Cn1ncc2c(=O)oc3ccccc3c21)NCc1cccnc1,-2%,4,1.3µM*,-7%,9.2µM*,-2%
COc1ccccc1C(=O)N[C@@H]1c2ccccc2C2(CCN(Cc3cccnc3)CC2)[C@H]1O,.,.,6%[9.04 µM],.,?,.
Cc1c(C2(O)CCCCC2)[nH]c2ccc(C(F)(F)F)cc12,.,8,?,?,?,.
O=C(Nc1nnc(-c2ccncc2)o1)c1ccc(Br)s1,0.89µM*,50,15µM*,8.2µM*,13µM*,1.1µM*
CC(C)Oc1ccc(C(=O)O)cc1,0%,22,1%,?,-2%,-3%
COC(=O)[C@@]1(Cc2ccc(F)cc2)[C@H]2c3cc(C(=O)N(C)C)n(CCO)c3C[C@H]2CN1C(=O)c1ccccc1,-1%,-1,-8%,.,-25%,18%
CC(C)Cc1nnc(NC(=O)c2ccc([N+](=O)[O-])cc2)s1,12%,4,-16%,?,-24%,?
COc1ccccc1C(=O)N/N=C/c1ccc(Cl)s1,?,1,-16%,?,-19%,?
O=C(OCc1cn([C@@H]2CN(C(=O)C3CCCCC3)[C@@H](c3ccccc3)C[C@H]2O)nn1)c1ccccc1,.,9,0%,.,?,.
CCCCNc1nc2c(c(=O)n(Cc3ccccc3)c(=O)n2C)n1C,-1%,6,-25%,?,?,-9%
Cc1cc(C)c2nc(N(CCCN(C)C)C(=O)C3=COCCO3)sc2c1,.,?,16µM*,23%,21µM*,.
O=C(CSc1cccc2cccnc12)Nc1cc(C(=O)O)cc(C(=O)O)c1,-40%,24,0%,4%,?,1%
CCCNC(=O)C(=O)NCC(c1ccc2c(c1)OCO2)N1CCOCC1 (stereo unspecified),.,.,5%,.,-5%,.
N#C/C(=C(/O)c1cc2ccccc2o1)c1nc2ccccc2s1,9%,0,?,18%,13µM*,-11%
CCOC(=O)c1cc(-c2ccccc2)n(CCC(=O)Nc2cc(C)cc(C)c2)c1C,.,.,15µM*,.,15µM*,.
CCC(C)C(=O)Nc1nc2ccc(OC)cc2s1 (stereo unspecified),-2%,-3,?,?,16µM*,-16%
COc1cc(NC(=O)Cn2nc(C(F)(F)F)c3c2CCCC3)cc(OC)c1OC,3%,-12,23µM*,?,10µM*,?

# Assay outcomes (PubChem)
